# From PubChem BioAssay
# “And” between values parts separate entries of the source, which are not always exact repeats. Equal entries are not always repeated. The source made the active and inactive calls. Cut-off read from the data, not from the text of the source, unless noted: active = inhibition above about 80%; inactive = the rest.
# Key:
# [1] = CRL1545 cell growth, single agent and combined, cisplatin and BGB IC20 combos (AID 1671464); settings: CRL1545 osteosarcoma cells, stronger effect = higher value;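 note: cells exposed to compound for 96 hours before readout; 0% = vehicle DMSO and 100% = high DMSO killing control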
# F380Y = assay: BK channel mutant inhibitors and activators – cell-based, U2OS BacMam, thallium flux, beta subunits, selectivity assay, profiling panel (AID 1259406;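 active = thallium flux through the channel raised or lowered by more than 3 SD from vehicle-only wells, actives on both sides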;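 note: initial slope of Thallos dye fluorescence rise after thallium is added; log ratio against the mean of 0.3% DMSO vehicle wells on the same plate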); settings: U2OS BacMam BK variants, at 30 µM
# F380Y/beta1 = assay: as above; settings: U2OS BacMam BK variants, at 30 µM
# [2] = growth inhibition, single agents and combos, UWB1.289, cell-based, BGB or cisplatin combos, synergistic combos for chromothripsis tumors (AID 1671456); settings: UWB1.289 ovarian carcinoma cells, stronger effect = higher value;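 note: cells exposed to compound for four days; 0% = vehicle DMSO and 100% = killing by high DMSO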
# [3] = growth inhibition, single agents and combos, LFS_MB_2R, cell-based, cisplatin combos, synergistic combos for chromothripsis tumors (AID 1671457); settings: LFS_MB_2R medulloblastoma cells, stronger effect = higher value;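 note: cells exposed to compound for four days before readout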
# [4] = growth inhibition, MDA-MB-436, cell-based, BGB or cisplatin combos, synergistic combos for chromothripsis tumors (AID 1671458; call rule not given here;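 note: cells exposed for 96 hours; 0% = vehicle DMSO and 100% = killing by high DMSO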); settings: MDA-MB-436 breast carcinoma growth inhibition, drug combinations, stronger effect = higher value
# [5] = UWB1.289_BRCA1 ovarian cancer growth, cell-based, BGB or cisplatin combinations (AID 1671459); settings: UWB1.289 BRCA1 ovarian carcinoma, drug combinations, stronger effect = higher value
# [6] = drug combination toxicity in non-malignant astrocytes – cell-based, BGB or cisplatin IC20 combos, cytotoxicity control for chromothriptic childhood tumor combination screen (AID 1671460); settings: Human astrocytes, viability inhibition, drug combinations, at 0.5 µM, stronger effect = higher value;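 note: cells exposed to compounds for 96 hours before viability readout; 0% = vehicle and 100% = killing control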
# [7] = BT084 cell growth, single and combined drugs, ICGC_MB145, cisplatin and BGB IC40 combos (AID 1671461); settings: BT084 medulloblastoma cells, drug combinations, stronger effect = higher value;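 note: cells exposed to drugs for 96 hours; 0% = vehicle DMSO and 100% = high DMSO full killing control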
# [8] = RCMB18 cell growth, single agent and combined, cisplatin and BGB IC40 combos (AID 1671462); settings: RCMB18 medulloblastoma cells, stronger effect = higher value;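 note: cells exposed to compound for four days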
# [9] = measured here: inhibition with BGB combination, at 0.05 µM
# [10] = measured here: inhibition with cisplatin combination, at 0.05 µM
# [11] = measured here: combination with cisplatin, at 0.5 µM
# [12] = measured here: combination with cisplatin, at 5 µM
# [13] = measured here: BGB combination, at 0.5 µM
# [14] = measured here: BGB combination, at 5 µM
# [15] = measured here: cisplatin combination, at 0.5 µM
# [16] = measured here: cisplatin combination, at 5 µM
# [17] = BGB combination, concentration series, at 5 µM
# [18] = cisplatin combination, concentration series, at 5 µM
# [19] = measured here: combo with BGB IC20
# [20] = measured here: combo with cisplatin IC20
# [21] = cisplatin combination, at 0.5 µM
# [22] = measured here: BGB IC40 combination 0.05 uM, at 0.05 µM
# [23] = measured here: BGB IC40 combination, at 0.05 µM
# [24] = measured here: with BGB IC20 combination, at 0.5 µM
# [25] = measured here: with cisplatin IC20 combination, at 0.5 µM
smiles,measurement,setting,value
O=NN(CCCl)C(=O)NCCCl,inhibition,"[1]; single agent, at 0.05 µM",-3.95%
same,inhibition,"[1]; single agent, at 5 µM",10.1%
C[C@@H]1C[C@H]2[C@@H]3CCC4=CC(=O)C=C[C@]4(C)[C@@]3(F)[C@@H](O)C[C@]2(C)[C@H]1C(=O)CO,log fold change Tl+ flux,F380Y,0.0533 (inactive)
same,log fold change Tl+ flux,F380Y/beta1,0.0836 (inactive)
CC(N)C12CC3CC(CC(C3)C1)C2 (configuration not stated),inhibition,[2]; at 0.5 µM,-6.71% (inactive)
same,inhibition,[2]; [9],-27.7%
same,inhibition,[2]; [10],-16.3%
same,inhibition,[3]; at 0.5 µM,-18.8% (inactive)
same,inhibition,[3]; [11],-16.8%
same,inhibition,[3]; [12],-59.2%
same,inhibition,[4]; at 0.5 µM,-35.4% (inactive)
same,inhibition,[4]; [13],-21.6%
same,inhibition,[4]; [14],-29.1%
same,inhibition,[4]; [15],-60.5%
same,inhibition,[4]; [16],-34.4%
same,inhibition,[5]; [17],-31.1%
same,inhibition,[5]; at 0.5 µM,-16.9% (inactive)
same,inhibition,[5]; [18],2.74%
same,inhibition,[6],-10.5% (inactive)
same,inhibition,[6]; [19],-8.28%
same,inhibition,[6]; [20],-5.35%
same,inhibition,[7]; at 0.5 µM,-35.2% (inactive)
same,inhibition,[7]; [21],-18.2%
same,inhibition,"[7]; cisplatin combination, at 5 µM",-3.55%
same,inhibition,[7]; [22],9.42%
same,inhibition,"[7]; single agent, at 5 µM",-34.6%
same,inhibition,[8]; at 0.5 µM,-21.2% (inactive)
same,inhibition,"[8]; cisplatin combo, at 5 µM",-32.4%
same,inhibition,[8]; [23],-22.9%
same,inhibition,[8]; [11],-18.2%
same,inhibition,"[8]; single agent, at 5 µM",-26.9%
same,inhibition,[1]; at 0.5 µM,-36.2% (inactive)
same,inhibition,[1]; [24],-19.2%
same,inhibition,[1]; [25],-48%
same,inhibition,"[1]; single agent, at 0.05 µM",-83.2%
same,inhibition,"[1]; single agent, at 5 µM",0.3%
same,log fold change Tl+ flux,F380Y,0.00103 (inactive)
same,log fold change Tl+ flux,F380Y/beta1,0.0203 (inactive)
CC1CCc2cc(F)cc3c(=O)c(C(=O)O)cn1c23 (configuration not stated),inhibition,[2]; at 0.5 µM,2.76% (inactive) and 0.5% (inactive)
same,inhibition,[2]; [9],-16.2% and 1.75%
same,inhibition,[2]; [10],-12.2% and 4%
same,inhibition,[3]; at 0.5 µM,-19.5% (inactive) and -4.64% (inactive)
same,inhibition,[3]; [11],-15.1% and -2.74%
same,inhibition,[3]; [12],-12% and -9.68%
same,inhibition,[4]; at 0.5 µM,-12.1% (inactive) and -0.02% (inactive)
same,inhibition,[4]; [13],-17.3% and -1.89%
same,inhibition,[4]; [14],-23.6% and -8.65%
same,inhibition,[4]; [15],-18.1% and 1.92%
same,inhibition,[4]; [16],-8.63% and -4.96%
same,inhibition,[5]; [17],7.3% and -2.65%
same,inhibition,[5]; at 0.5 µM,0.71% (inactive) and -0.93% (inactive)
same,inhibition,[5]; [18],1.53% and -5.02%
same,inhibition,[6],7.24% (inactive) and 2.53% (inactive)
same,inhibition,[6]; [19],6.98% and 4.66%
same,inhibition,[6]; [20],1.25% and 9.82%
same,inhibition,[7]; at 0.5 µM,-21.2% (inactive) and 2.68% (inactive)
same,inhibition,[7]; [21],-37.8% and -1.29%
same,inhibition,"[7]; cisplatin combination, at 5 µM",-84.9% and -4.5%
same,inhibition,[7]; [22],25.8% and 24.3%
same,inhibition,"[7]; single agent, at 5 µM",-17% and 4.9%
same,inhibition,[8]; at 0.5 µM,-15.1% (inactive) and 7.22% (inactive)
same,inhibition,"[8]; cisplatin combo, at 5 µM",-26.9% and 25%
same,inhibition,[8]; [23],-11.2% and -0.956%
same,inhibition,[8]; [11],-23.8% and 30.6%
same,inhibition,"[8]; single agent, at 5 µM",-29.1% and -22.6%
same,inhibition,[1]; at 0.5 µM,-14.4% (inactive) and -0.92% (inactive)
same,inhibition,[1]; [24],1.08% and -21.3%
same,inhibition,[1]; [25],-22.2% and 9.24%
same,inhibition,"[1]; single agent, at 0.05 µM",22.2% and 18.9%
same,inhibition,"[1]; single agent, at 5 µM",6.9% and 9.8%
O=c1oc2c(O)c(O)cc3c(=O)oc4c(O)c(O)cc1c4c23,inhibition,[2]; at 0.5 µM,-3.64% (inactive)
same,inhibition,[2]; [9],-22.8%
same,inhibition,[2]; [10],-16.6%
same,inhibition,[3]; at 0.5 µM,-23% (inactive)
same,inhibition,[3]; [11],-27.7%
same,inhibition,[3]; [12],-17%
same,inhibition,[4]; at 0.5 µM,-9.5% (inactive)
same,inhibition,[4]; [13],-12.3%
same,inhibition,[4]; [14],-25.4%
same,inhibition,[4]; [15],-5.2%
same,inhibition,[4]; [16],-11.4%
same,inhibition,[5]; [17],12.5%
same,inhibition,[5]; at 0.5 µM,-1.72% (inactive)
same,inhibition,[5]; [18],19.2%
same,inhibition,[6],10.8% (inactive)
same,inhibition,[6]; [19],0.281%
same,inhibition,[6]; [20],16.2%
same,inhibition,[7]; at 0.5 µM,-21.3% (inactive)
same,inhibition,[7]; [21],-17.9%
same,inhibition,"[7]; cisplatin combination, at 5 µM",-19.7%
same,inhibition,[7]; [22],1.07%
same,inhibition,"[7]; single agent, at 5 µM",-27.1%
same,inhibition,[8]; at 0.5 µM,-15.5% (inactive)
same,inhibition,"[8]; cisplatin combo, at 5 µM",10.7%
same,inhibition,[8]; [23],-24.9%
same,inhibition,[8]; [11],18.1%
same,inhibition,"[8]; single agent, at 5 µM",-30.9%
same,inhibition,[1]; at 0.5 µM,-12.1% (inactive)
same,inhibition,[1]; [24],3.22%
same,inhibition,[1]; [25],-19.8%
same,inhibition,"[1]; single agent, at 0.05 µM",-16%
same,inhibition,"[1]; single agent, at 5 µM",12.2%
